Results from ChEMBL document CHEMBL1961873, “Compounds: GSK PKIS; Assays: Nanosyn kinase panel” (2012).

Tests used:
[1] = target: MAP/microtubule affinity-regulating kinase 3 (Homo sapiens) (UniProt P27448); conditions: at 1 µM;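 also: reported values are averaged percent inhibition of MARK3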
[2] = target: T1, MAP/microtubule affinity-regulating kinase 4 (Homo sapiens) (UniProt Q96L34); conditions: at 0.1 µM
T1 sequence (whole entry): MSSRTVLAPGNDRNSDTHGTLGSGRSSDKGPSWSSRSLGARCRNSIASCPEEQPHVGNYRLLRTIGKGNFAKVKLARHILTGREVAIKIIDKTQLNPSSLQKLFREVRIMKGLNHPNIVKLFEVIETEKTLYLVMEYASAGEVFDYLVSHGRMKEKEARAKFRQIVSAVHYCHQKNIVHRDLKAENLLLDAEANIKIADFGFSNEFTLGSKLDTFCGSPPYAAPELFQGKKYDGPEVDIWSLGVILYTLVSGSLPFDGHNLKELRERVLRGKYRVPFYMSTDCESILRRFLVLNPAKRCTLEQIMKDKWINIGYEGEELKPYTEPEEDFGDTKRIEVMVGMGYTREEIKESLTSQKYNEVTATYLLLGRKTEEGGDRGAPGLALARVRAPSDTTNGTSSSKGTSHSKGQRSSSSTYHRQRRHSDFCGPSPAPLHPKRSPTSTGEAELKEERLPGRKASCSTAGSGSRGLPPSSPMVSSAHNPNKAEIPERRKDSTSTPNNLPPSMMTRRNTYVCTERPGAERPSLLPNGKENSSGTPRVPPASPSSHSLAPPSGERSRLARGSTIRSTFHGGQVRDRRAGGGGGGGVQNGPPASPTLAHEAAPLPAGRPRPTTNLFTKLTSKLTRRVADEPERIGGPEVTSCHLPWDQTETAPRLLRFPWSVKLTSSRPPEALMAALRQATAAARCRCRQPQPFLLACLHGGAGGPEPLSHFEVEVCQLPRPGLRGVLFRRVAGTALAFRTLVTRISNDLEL

[3] = target: T1, MAP/microtubule affinity-regulating kinase 4 (Homo sapiens); conditions: at 1 µM
[4] = target: Maternal embryonic leucine zipper kinase (Homo sapiens) (UniProt Q14680); conditions: at 0.1 µM
Sequence of Maternal embryonic leucine zipper kinase (Homo sapiens) (Q14680 whole entry, looked up): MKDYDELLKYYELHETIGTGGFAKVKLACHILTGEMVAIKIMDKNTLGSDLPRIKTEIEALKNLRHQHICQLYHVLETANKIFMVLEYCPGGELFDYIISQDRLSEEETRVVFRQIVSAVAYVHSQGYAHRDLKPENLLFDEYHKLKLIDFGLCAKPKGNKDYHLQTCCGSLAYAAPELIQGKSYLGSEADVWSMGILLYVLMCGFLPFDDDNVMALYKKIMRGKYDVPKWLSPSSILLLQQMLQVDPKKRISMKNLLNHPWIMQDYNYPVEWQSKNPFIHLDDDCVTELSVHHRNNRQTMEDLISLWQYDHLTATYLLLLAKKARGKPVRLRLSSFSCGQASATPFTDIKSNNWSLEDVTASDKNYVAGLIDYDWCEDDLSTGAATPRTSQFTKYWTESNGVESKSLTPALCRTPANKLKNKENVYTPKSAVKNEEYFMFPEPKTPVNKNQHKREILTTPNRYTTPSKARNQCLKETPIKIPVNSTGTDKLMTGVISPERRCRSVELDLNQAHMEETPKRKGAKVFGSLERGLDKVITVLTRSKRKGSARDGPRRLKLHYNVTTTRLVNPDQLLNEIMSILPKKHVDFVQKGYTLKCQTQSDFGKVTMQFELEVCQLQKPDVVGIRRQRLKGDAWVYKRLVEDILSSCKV

[5] = target: Maternal embryonic leucine zipper kinase (Homo sapiens) (UniProt Q14680); conditions: at 1 µM
[6] = target: MAP kinase-interacting serine/threonine-protein kinase 1 (Homo sapiens) (UniProt Q9BUB5); conditions: at 0.1 µM
Sequence of MAP kinase-interacting serine/threonine-protein kinase 1 (Homo sapiens) (Q9BUB5 whole entry, looked up): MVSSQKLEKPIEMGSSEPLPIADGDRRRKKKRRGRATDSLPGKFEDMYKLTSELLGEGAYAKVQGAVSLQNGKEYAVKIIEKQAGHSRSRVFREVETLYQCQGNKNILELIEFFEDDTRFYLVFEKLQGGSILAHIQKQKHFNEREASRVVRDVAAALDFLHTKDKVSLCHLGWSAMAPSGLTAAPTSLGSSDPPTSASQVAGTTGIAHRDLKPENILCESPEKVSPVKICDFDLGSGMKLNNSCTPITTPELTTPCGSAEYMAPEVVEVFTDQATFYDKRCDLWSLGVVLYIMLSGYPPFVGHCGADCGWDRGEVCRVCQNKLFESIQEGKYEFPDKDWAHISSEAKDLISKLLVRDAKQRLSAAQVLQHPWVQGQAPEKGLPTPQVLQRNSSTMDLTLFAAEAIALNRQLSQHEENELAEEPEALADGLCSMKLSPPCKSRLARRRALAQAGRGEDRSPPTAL

[7] = target: MAP kinase-interacting serine/threonine-protein kinase 1 (Homo sapiens) (UniProt Q9BUB5); conditions: at 1 µM
[8] = target: MAP kinase-interacting serine/threonine-protein kinase 2 (Homo sapiens) (UniProt Q9HBH9); conditions: at 0.1 µM
Sequence of MAP kinase-interacting serine/threonine-protein kinase 2 (Homo sapiens) (Q9HBH9 whole entry, looked up): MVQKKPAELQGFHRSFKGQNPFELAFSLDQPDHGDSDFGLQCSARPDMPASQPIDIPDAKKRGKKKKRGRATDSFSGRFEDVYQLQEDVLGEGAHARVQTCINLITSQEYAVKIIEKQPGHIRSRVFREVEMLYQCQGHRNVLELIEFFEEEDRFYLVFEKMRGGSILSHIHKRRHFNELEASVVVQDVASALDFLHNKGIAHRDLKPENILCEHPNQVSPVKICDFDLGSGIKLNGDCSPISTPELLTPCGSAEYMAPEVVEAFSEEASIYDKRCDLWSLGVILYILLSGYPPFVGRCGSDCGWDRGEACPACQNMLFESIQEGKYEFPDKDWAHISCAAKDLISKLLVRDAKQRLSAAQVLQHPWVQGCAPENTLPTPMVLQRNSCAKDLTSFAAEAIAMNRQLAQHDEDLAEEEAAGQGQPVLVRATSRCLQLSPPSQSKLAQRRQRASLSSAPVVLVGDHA

[9] = target: MAP kinase-interacting serine/threonine-protein kinase 2 (Homo sapiens) (UniProt Q9HBH9); conditions: at 1 µM
[10] = target: Serine/threonine-protein kinase MARK2 (Homo sapiens) (UniProt Q7KZI7); conditions: at 0.1 µM;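 also: mean percent inhibition of PAR-1Balpha kinase activity, reported from the GSK PKIS screen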
Sequence of Serine/threonine-protein kinase MARK2 (Homo sapiens) (Q7KZI7 whole entry): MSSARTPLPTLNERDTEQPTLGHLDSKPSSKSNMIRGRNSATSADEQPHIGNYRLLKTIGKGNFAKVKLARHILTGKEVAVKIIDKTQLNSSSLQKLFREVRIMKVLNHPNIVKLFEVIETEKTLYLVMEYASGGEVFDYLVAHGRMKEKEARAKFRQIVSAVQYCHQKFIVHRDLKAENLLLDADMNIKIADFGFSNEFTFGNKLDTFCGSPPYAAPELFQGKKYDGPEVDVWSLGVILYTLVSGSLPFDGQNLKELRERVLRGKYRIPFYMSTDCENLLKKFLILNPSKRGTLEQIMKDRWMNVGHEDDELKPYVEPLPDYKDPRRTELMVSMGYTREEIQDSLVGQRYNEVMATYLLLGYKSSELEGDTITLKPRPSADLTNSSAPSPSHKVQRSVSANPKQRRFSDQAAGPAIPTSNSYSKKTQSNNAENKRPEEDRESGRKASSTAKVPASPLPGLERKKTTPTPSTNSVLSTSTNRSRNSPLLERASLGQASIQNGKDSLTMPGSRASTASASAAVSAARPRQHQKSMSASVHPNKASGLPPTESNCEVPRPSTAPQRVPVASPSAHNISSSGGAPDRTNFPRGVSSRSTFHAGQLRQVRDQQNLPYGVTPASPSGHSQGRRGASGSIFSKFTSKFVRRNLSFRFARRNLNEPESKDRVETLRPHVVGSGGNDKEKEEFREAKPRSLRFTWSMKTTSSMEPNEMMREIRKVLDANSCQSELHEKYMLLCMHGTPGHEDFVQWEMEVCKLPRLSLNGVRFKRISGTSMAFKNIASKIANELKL

Sequence of MAP/microtubule affinity-regulating kinase 3 (Homo sapiens) (P27448 whole entry, looked up): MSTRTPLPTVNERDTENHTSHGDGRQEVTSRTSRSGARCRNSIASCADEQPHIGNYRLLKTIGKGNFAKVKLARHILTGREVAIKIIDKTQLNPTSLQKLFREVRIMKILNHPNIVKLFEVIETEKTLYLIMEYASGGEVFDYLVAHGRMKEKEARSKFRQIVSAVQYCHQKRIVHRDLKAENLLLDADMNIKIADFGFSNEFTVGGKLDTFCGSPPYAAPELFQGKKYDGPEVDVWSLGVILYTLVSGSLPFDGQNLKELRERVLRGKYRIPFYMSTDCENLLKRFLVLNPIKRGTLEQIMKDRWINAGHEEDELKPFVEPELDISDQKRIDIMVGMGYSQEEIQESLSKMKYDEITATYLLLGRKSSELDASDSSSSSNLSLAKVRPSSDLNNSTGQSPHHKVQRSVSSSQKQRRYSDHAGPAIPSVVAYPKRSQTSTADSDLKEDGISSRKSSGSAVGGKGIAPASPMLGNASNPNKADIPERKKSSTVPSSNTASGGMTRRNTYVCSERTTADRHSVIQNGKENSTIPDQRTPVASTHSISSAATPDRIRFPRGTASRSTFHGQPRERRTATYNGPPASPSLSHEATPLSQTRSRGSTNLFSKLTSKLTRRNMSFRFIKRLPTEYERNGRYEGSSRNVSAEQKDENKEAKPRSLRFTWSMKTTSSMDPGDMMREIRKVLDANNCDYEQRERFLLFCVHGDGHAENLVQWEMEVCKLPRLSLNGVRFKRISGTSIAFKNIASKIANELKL

Compound | inhibition [1] | inhibition [2] | inhibition [3] | inhibition [4] | inhibition [5] | inhibition [6] | inhibition [7] | inhibition [8] | inhibition [9] | inhibition [10]
COC(=O)c1sc(-n2cnc3cc(OC)c(OC)cc32)cc1OCc1ccccc1C(F)(F)F | 3.04% | 2.41% | 4.85% | 4.31% | 12.6% | 3.55% | 3.3% | 0.22% | -0.04% | -1.89%
Cc1ccc2c(-c3ccnc(Nc4ccccc4)n3)c(-c3ccc(F)cc3)nn2n1 | 0.65% | 1.31% | 1.67% | 1.41% | 5.51% | 0.98% | 1.88% | 0.04% | 0.75% | 0.87%
CCN1CCC(CC(=O)Nc2n[nH]c3nnc(-c4cccc(F)c4F)cc23)CC1 | 2.57% | 2.32% | 2.11% | 3.71% | 2.39% | 1.66% | 2.05% | 1.98% | 2.98% | -2.03%
COc1cc2c(cc1Nc1nc(Nc3ccsc3C(N)=O)c3cc[nH]c3n1)N(C(=O)CN(C)C)CCC2(C)C | 7.59% | 4.25% | 6.44% | 6.08% | 14.8% | 3.09% | 6.26% | 1.36% | 3.03% | 1.24%
CNC(=O)c1cccc(C#Cc2cncnc2Nc2ccc(OCc3cccc(F)c3)c(Cl)c2)c1 | 23.2% | -0.97% | 0.31% | -3.3% | -0.86% | 3.12% | 26.2% | 1.92% | 13.1% | -2.05%
CCn1c(-c2nonc2N)nc2cnc(Oc3cccc(NC(=O)c4ccc(N(C)C)cc4)c3)cc21 | 12.2% | 0.81% | 3.87% | 8.41% | 44.2% | 2.31% | 11.5% | 3.41% | 27.8% | 0.56%
[O-][S+]1CCN(Cc2ccc(-c3ccc4ncnc(Nc5ccc(OCc6cccc(F)c6)c(Cl)c5)c4c3)o2)CC1 | 1.78% | 3.49% | 3.99% | 7.16% | 5.89% | 2.71% | 6.2% | 1.46% | 6.51% | 2.19%
Fc1ccc(-c2cc(-c3c[nH]nc3-c3ccccn3)ccn2)cc1 | 0.81% | 1.12% | 1.84% | 0.52% | 7.4% | 4.46% | 10.4% | 2.83% | 6.06% | -3.26%
Nc1nc(-c2cccc(Cl)c2)c(-c2ccc3ncccc3n2)s1 | 6.68% | 1.87% | -0.31% | 4.19% | 11.3% | 3.39% | 9.69% | 2.72% | 7.56% | 1.01%
CC1=C(C(=O)Nc2cc(Cl)c3[nH]ncc3c2)C(c2ccc(C(F)(F)F)cc2)CC(=O)N1 (stereo not given) | 9.91% | 1.64% | 3.1% | 5.47% | 7.81% | 2.74% | 7.79% | 2.19% | 5.02% | 1.6%
COc1ccc(-c2cc(-c3c[nH]nc3-c3ccccn3)ccn2)cc1 | 5.51% | 2.2% | 2.28% | 3.77% | 8.05% | 3.19% | 7.19% | 2% | 6.65% | 2.97%
CCn1c(-c2nonc2N)nc2c(C#CC(C)(C)O)ncc(OC3CCNCC3)c21 | 77.7% | 14% | 62.1% | 21.2% | 76.4% | 1.74% | 2.25% | 2.54% | 2.87% | 19.3%
NC(=O)c1sc(-n2cnc3ccc(C(F)(F)F)cc32)cc1OCc1ccccc1Br | 11.5% | 1.2% | 2.56% | 2.87% | 7.71% | 2.89% | 5.77% | 1.04% | 3.71% | -0.38%
NS(=O)(=O)c1ccc(N/N=C2\C(=O)Nc3ccc4ncccc4c32)cc1 | 40.9% | 11.4% | 52% | 50.3% | 93.4% | 4% | 19.4% | 2.52% | 20.4% | 5.97%
c1ccc(COc2ccc(Nc3ncnc4ccc(-c5ccco5)cc34)cc2)cc1 | 3.2% | 0.96% | 1.77% | 0.14% | -3.64% | 1.35% | 5.5% | 2.49% | 8.27% | -1.72%
CCc1nn2ncccc2c1-c1ccnc(NC2CC2)n1 | 3.36% | 2.15% | 2.34% | 2.14% | 5.08% | 5.42% | 17.9% | 2.69% | 8.83% | 1.31%
CC(C)(CO)CNC(=O)c1ccc2c(c1)/C(=N/Nc1ccc(S(N)(=O)=O)cc1)C(=O)N2 | 36.6% | 7.2% | 42.6% | 18.8% | 72.7% | 0.85% | 3.37% | -0.26% | 9.44% | 3.29%

Compound | inhibition [1] | inhibition [2] | inhibition [3] | inhibition [4] | inhibition [5] | inhibition [6] | inhibition [7] | inhibition [8] | inhibition [9] | inhibition [10]
Cc1cccc(Nc2ncc(-c3ccccc3)o2)c1 | 9.41% | 1.51% | 6.57% | 3.78% | 9.64% | 1.9% | 1.76% | 3.35% | 8.3% | 2.22%
N#Cc1c(NC(=O)c2ccc(F)cc2)sc2c1CCCC2 | 1.66% | 0.11% | 1.29% | 0.18% | 5.26% | 0.47% | 1.91% | 0.57% | 1.1% | 0.6%
CNC(=O)c1cncc(/C=C/c2ccccc2Cl)c1 | -4.55% | -0.44% | 2.25% | 0.11% | -3.52% | 4.17% | 23.1% | 6.83% | 17.6% | 1.5%
Cc1ccc(O)cc1Nc1ccnc2cc(-c3ccccn3)ccc12 | 10.8% | 2.1% | 3.98% | 1.72% | 3.79% | 3.8% | 6.21% | 1.72% | 4.94% | 0.54%
COc1cc(Nc2nccc(Nc3ccc4c(C)n[nH]c4c3)n2)cc(OC)c1OC | 9.39% | 1.78% | 8% | 3.21% | 8.73% | 2.01% | 13.5% | 2.68% | 19.2% | 1.57%
Clc1ccc(-c2nn3ncccc3c2-c2ccnc(Nc3ccccc3)n2)cc1 | 8.43% | 0.1% | 1.26% | 2.47% | 1.1% | 0.8% | 3.07% | 0.53% | 1.38% | 0.74%
FC(F)(F)c1cccc(-c2nn3ncccc3c2-c2ccnc(Nc3ccc4c(c3)OCCO4)n2)c1 | 3.45% | 0.66% | 1.99% | 1.43% | 4.99% | 1.74% | 3.33% | 0.83% | 1.61% | -1.11%
COc1ccc2[nH]c3c4[nH]c5ccc(OC)cc5c4c4c(c3c2c1)C(=O)NC4=O | 33.5% | 3.93% | 15.9% | 22.3% | 77.6% | 6.39% | 11.5% | 8.34% | 18.1% | 1.57%
CN1CCC(n2cnc(-c3ccc(F)cc3)c2-c2ccnc(N)n2)CC1 | 6.18% | 0.14% | 0.48% | 2.15% | 12.9% | 8.32% | 41.2% | 3.66% | 16.9% | -1.15%
c1cc(-c2cnn3nc(N4CCOCC4)ccc23)nc(NC2CC2)n1 | 12.9% | 1.01% | 5.05% | 8.27% | 43.9% | 4.33% | 19.8% | 7.65% | 42.5% | 0.85%
CCCN(CCS(C)(=O)=O)Cc1ccc(-c2ccc3ncnc(Nc4ccc(OCc5cccc(F)c5)c(Cl)c4)c3c2)o1 | -0.4% | 0.58% | -0.36% | 3.57% | 3.34% | 3.79% | 9.77% | 2.98% | 10.9% | -0.65%
COc1cc(/C=N/Nc2ncnc3[nH]ncc23)ccc1O | 30.6% | 1.99% | 15.4% | 15.3% | 75.5% | 4.69% | 22.6% | 3.33% | 25.7% | 4.08%
Fc1ccc(-c2nn3ccccc3c2-c2ccncc2)cc1 | -0.24% | 0.11% | -0.34% | 3.07% | 6.94% | 0.31% | 3.36% | -0.39% | 3.58% | -0.63%
CC(=O)NCc1cccc(C#Cc2cncnc2Nc2ccc(OCc3cccc(F)c3)c(Cl)c2)c1 | 1.66% | 2.33% | 3.13% | 0.79% | 2.93% | 3.79% | 32.1% | 2.64% | 11.8% | 0.37%
CCOc1ccc2c(-c3ccnc(Nc4cccc(C(F)(F)F)c4)n3)cnn2n1 | 0.96% | 1.1% | 1.8% | 1.46% | 3.63% | 2.65% | 4.31% | -0.81% | 3.49% | 0.02%
CCn1cc(-c2ccnc3[nH]ccc23)c(-c2cccc(NC(=O)Nc3ccc(OCc4ccccc4)cc3)c2)n1 | 2.97% | 1.33% | 2.66% | -3.14% | -3.15% | 0.36% | 1.39% | -1.1% | -0.1% | -0.11%
CCn1c(-c2nonc2N)nc2ccccc21 | 22.2% | 1.04% | 2.84% | 1.29% | 7.45% | 1.93% | 8.64% | 0.78% | 14.7% | -0.05%
